Measurements published in paper PMC7862700, “An all-to-all approach to the identification of sequence-specific readers for epigenetic DNA modifications on cytosine”.

What was measured:
Assay in all cases: DAPPL (digital affinity profiling via proximity ligation, sequencing); 10 mM Tris-HCl pH 7.5, 50 mM NaCl, 1 mM DTT, 4% glycerol, room temperature, 30 min; GST-TFs on glutathione beads, 16-mer random dsDNA library, 0.1% formaldehyde crosslink after washing; high values mean tight binding
FEV = biological target: T1, FEV (Homo sapiens, UniProt Q99581 1-238); conditions: protein: recombinant; tags: N-terminal GST; dsDNA, one strand shown
T1 sequence: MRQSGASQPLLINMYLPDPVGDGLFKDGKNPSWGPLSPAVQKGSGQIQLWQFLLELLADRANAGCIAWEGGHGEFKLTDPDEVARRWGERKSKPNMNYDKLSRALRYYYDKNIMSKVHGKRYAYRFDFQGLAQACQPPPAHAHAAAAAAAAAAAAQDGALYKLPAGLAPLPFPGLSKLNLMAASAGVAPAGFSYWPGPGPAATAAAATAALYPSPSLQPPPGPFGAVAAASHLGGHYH
Summary of the method: (§1)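 Human transcription factors carrying a GST fusion were produced in yeast, bound to glutathione beads, tagged with DNA barcodes and pooled together with a tag-only sample. Each pool was held with 200 nmole of a random double-stranded 16-mer DNA library in Tris/NaCl/DTT/glycerol buffer for 30 min at room temperature, then washed, crosslinked in 0.1% formaldehyde, proximity-ligated with BsaI/T4 ligase (1 h, 37 °C), PCR-amplified and sequenced on an Illumina NextSeq500. Binding signal is the read frequency of each hexamer for a given factor divided by its frequency in the tag-only sample.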

ETV5 = ETV5 (Homo sapiens, UniProt P41161 1-510); conditions: protein: recombinant; tags: N-terminal GST; dsDNA, one strand shown
Sequence of ETV5 (P41161 whole entry): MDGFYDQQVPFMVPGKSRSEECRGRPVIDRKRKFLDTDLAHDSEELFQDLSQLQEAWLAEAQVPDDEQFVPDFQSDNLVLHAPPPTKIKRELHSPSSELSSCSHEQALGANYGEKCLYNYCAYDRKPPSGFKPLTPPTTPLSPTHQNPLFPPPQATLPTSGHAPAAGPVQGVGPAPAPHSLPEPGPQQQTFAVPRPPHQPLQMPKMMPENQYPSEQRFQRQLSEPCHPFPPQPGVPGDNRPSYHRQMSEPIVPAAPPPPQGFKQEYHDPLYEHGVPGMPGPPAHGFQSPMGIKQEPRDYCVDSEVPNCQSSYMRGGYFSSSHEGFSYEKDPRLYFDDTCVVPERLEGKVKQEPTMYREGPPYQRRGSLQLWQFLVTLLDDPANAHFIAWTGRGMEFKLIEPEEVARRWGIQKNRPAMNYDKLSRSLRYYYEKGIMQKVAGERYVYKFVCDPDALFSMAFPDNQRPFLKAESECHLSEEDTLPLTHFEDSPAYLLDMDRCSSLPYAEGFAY
Summary of the method: as §1

HSF1 = HSF1 (Homo sapiens, UniProt Q00613 1-529); conditions: protein: recombinant; tags: N-terminal GST; chain copies: 3; dsDNA, one strand shown
Sequence of HSF1 (Q00613 whole entry): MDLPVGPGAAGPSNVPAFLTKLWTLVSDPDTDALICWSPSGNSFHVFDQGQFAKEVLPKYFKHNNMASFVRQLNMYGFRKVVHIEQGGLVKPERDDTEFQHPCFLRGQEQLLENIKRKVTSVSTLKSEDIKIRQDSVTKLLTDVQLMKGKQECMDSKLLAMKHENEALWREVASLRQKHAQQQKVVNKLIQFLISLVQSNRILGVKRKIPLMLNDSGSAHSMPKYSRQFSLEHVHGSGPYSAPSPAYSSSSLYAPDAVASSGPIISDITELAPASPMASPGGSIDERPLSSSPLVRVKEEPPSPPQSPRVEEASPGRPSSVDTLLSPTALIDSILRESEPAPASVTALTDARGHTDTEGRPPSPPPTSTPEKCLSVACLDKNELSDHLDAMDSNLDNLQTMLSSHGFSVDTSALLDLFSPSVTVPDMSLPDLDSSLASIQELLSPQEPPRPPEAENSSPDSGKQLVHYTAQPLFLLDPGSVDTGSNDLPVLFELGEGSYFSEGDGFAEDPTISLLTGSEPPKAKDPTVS
Summary of the method: as §1

SPIC = biological target: T2, SPIC (Homo sapiens, UniProt Q8N5J4 1-248); conditions: protein: recombinant; tags: N-terminal GST; dsDNA, one strand shown
T2 sequence: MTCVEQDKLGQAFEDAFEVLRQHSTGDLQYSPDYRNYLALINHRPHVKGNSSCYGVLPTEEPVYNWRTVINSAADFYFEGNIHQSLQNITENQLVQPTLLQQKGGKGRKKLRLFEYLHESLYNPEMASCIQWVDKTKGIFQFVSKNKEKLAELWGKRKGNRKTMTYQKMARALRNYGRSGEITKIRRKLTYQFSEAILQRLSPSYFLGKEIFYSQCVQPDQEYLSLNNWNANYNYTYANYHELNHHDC
Summary of the method: as §1

ELF4 = ELF4 (Homo sapiens, UniProt Q99607 1-663); conditions: protein: recombinant; tags: N-terminal GST; dsDNA, one strand shown
Sequence of ELF4 (Q99607 whole entry): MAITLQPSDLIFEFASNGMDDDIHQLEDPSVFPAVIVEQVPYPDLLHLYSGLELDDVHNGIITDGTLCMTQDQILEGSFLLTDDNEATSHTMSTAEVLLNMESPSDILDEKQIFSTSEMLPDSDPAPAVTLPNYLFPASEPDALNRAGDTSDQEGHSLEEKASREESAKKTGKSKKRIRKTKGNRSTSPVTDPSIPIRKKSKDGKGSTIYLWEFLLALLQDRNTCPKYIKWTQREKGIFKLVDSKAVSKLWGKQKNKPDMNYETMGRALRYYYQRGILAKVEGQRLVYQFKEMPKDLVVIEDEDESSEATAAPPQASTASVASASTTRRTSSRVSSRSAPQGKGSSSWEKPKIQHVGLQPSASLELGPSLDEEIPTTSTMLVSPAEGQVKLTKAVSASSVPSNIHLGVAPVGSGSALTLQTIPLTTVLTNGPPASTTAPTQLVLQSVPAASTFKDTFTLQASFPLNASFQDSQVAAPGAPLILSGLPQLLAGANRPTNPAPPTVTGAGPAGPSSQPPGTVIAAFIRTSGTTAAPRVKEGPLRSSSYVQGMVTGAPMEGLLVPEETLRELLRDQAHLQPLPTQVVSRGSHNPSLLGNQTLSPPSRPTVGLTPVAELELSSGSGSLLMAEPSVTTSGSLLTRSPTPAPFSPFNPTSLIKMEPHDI
Summary of the method: as §1

ELK4 = biological target: T3, ELK4 (Homo sapiens, UniProt P28324-2 1-405); conditions: protein: recombinant; tags: N-terminal GST; dsDNA, one strand shown
T3 sequence: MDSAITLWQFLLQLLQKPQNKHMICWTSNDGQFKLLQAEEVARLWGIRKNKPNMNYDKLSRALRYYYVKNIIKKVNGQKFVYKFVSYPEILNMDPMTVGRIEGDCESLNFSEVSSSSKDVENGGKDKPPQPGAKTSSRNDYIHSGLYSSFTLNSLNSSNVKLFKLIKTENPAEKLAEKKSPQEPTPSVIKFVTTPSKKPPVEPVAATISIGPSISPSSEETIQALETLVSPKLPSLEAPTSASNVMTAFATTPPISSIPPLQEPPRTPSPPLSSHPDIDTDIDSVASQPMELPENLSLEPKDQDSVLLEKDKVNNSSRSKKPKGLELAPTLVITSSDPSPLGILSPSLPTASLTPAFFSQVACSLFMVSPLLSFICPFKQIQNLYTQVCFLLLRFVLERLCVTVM
Summary of the method: as §1

ETV2 = biological target: T4, ETV2 (Homo sapiens, UniProt O00321 1-342); conditions: protein: recombinant; tags: N-terminal GST; dsDNA, one strand shown
T4 sequence: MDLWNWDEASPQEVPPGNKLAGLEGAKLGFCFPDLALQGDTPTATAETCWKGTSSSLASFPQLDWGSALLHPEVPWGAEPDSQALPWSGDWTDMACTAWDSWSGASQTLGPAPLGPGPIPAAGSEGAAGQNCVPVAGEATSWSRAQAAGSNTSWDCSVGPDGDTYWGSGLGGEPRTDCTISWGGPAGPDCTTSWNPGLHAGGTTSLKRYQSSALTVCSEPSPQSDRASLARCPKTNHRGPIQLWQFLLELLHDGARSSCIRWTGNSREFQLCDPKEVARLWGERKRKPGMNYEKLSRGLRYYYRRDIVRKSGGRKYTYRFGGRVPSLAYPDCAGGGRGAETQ
Summary of the method: as §1

ELF3 = biological target: T5, ELF3 (Homo sapiens, UniProt P78545 1-371); conditions: protein: recombinant; tags: N-terminal GST; dsDNA, one strand shown
T5 sequence: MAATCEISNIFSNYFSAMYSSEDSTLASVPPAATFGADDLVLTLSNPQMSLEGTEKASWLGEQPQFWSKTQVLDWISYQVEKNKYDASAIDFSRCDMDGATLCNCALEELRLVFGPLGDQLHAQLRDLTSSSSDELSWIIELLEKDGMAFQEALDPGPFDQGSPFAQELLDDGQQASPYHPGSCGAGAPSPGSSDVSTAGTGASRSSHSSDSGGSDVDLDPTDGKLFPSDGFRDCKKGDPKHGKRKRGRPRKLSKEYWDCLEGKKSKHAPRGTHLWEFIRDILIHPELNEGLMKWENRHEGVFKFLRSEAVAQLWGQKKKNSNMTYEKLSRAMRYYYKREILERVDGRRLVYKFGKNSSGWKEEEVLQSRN
Summary of the method: as §1

ETV1 = ETV1 (Homo sapiens, UniProt P50549 1-477); conditions: protein: recombinant; tags: N-terminal GST; dsDNA, one strand shown
Sequence of ETV1 (P50549 whole entry): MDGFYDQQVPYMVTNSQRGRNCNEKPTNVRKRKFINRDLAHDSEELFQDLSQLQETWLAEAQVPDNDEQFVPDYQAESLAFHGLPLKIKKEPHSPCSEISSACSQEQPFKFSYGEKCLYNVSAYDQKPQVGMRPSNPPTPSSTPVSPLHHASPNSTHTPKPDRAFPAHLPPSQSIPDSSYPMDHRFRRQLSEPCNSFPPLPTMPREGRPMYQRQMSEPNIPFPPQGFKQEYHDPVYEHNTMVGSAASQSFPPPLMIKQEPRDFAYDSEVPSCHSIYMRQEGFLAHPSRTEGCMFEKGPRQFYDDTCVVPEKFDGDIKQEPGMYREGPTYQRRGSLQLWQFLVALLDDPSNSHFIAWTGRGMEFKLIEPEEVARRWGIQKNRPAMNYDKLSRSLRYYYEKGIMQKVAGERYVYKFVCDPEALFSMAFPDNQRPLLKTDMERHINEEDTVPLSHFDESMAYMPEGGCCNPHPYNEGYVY
Summary of the method: as §1

**Q.** Which results are given for GCACGA?
**A.** binding signal (FEV): 1.09 fold enrichment (6-mer frequency, TF over GST control); binding signal (ETV5): 1.15 fold enrichment (6-mer frequency, TF over GST control); binding signal (HSF1): 1.04 fold enrichment (6-mer frequency, TF over GST control); binding signal (SPIC): 1.18 fold enrichment (6-mer frequency, TF over GST control); binding signal (ELF4): 1.1 fold enrichment (6-mer frequency, TF over GST control); binding signal (ELK4): 1.13 fold enrichment (6-mer frequency, TF over GST control); binding signal (ETV2): 1.31 fold enrichment (6-mer frequency, TF over GST control); binding signal (ELF3): 1.16 fold enrichment (6-mer frequency, TF over GST control); binding signal (ETV1): 1.05 fold enrichment (6-mer frequency, TF over GST control)
